In the library only some 3% were active in any assay of this set; here they are far more common.
ATG4B inhibitor: blocks human ATG4B protease cleavage of LC3 substrate; 0.51% of 340,000 active; inhibition, % at 8.33 µM; ATG4B cleavage of LC3-PLA2, NBD-HPC fluorescence, 1 h; Q9Y4P1; in the data active means inhibition above about 40%
pPAFAH inh: pPAFAH (human) enzyme inhibition; recombinant pPAFAH, FP-rhodamine probe fluorescence polarization; Q13093; 1.5% of 330,000 active; inhibition, % at 3.39 µM;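 active means inhibition above the mean inhibition across the screen plus 3 SD, cut at about 25% in these data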;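 further: inhibitors block binding of the rhodamine activity-based probe so polarization drops; 0% = enzyme with DMSO and 100% = wells lacking pPAFAH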
PAFAH2 inh: inhibitors of human PAFAH2; inhibition, % at 3.39 µM; 0.99% of 340,000 active; Q99487; AID 492956; recombinant PAFAH2, FP-rhodamine activity probe, fluorescence polarization;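 active means inhibition above the mean over all tested compounds plus 3 SD, cut at about 30% in these data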;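 further: inhibitors block probe labeling of enzyme so polarization drops; 0% = enzyme with DMSO and 100% = wells lacking PAFAH2 protein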
DAGLB inh: diacylglycerol lipase beta (human) inhibition. HEK293T DAGLB membrane lysate, EnzChek fluorogenic substrate. inhibition, % at 5.17 µM. 0.059% of 340,000 active. AID 504411; in the data active means inhibition above about 34%;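 further: 0% = enzyme with vehicle and 100% = wells lacking enzyme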
Target sequence (Q8NCG7 whole entry, looked up): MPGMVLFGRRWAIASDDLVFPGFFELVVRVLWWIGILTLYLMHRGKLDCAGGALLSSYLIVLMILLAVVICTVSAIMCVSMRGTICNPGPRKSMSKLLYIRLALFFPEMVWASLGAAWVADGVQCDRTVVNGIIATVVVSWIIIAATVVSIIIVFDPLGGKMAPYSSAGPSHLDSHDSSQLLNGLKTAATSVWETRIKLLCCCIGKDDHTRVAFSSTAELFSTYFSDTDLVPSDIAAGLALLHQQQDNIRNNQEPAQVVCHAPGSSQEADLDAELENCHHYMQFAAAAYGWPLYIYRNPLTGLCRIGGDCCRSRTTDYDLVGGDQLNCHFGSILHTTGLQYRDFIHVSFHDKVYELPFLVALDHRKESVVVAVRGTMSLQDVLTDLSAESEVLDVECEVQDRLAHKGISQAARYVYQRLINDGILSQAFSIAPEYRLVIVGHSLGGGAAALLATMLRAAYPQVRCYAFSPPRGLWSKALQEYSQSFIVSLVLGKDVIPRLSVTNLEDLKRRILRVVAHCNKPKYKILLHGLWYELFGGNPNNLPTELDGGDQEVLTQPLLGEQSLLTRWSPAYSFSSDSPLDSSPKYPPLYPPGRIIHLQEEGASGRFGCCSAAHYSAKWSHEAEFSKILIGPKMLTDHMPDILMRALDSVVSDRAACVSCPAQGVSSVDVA
PAFAH1B3 inh: PAFAH1B3 (human) inhibition; Q15102; recombinant PAFAH1B3, FP-rhodamine probe, fluorescence polarization; inhibition, % at 3.39 µM; 0.28% of 340,000 active; AID 492972;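 active means inhibition above the screen-wide average of all tested compounds plus 3 SD, cut at about 25% in these data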;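 further: 0% = enzyme with DMSO only and 100% = wells lacking PAFAH1B3 protein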
PAFAH1B2 FP inh: blocks human PAF acetylhydrolase 1b catalytic subunit 2; recombinant PAFAH1B2, FP-rhodamine activity probe, fluorescence polarization; inhibition, % at 3.39 µM; 1.2% of 340,000 active; P68402;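 active means inhibition above the mean of all tested compounds plus 3 SD, cut at about 24% in these data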;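 further: 0% = enzyme with DMSO and 100% = wells lacking PAFAH1B2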
An asterisk follows results filed as active.

Cn1cccc1C(=O)OCC(=O)Nc1ccc2c(c1)CCC2 was read as ATG4B inhibitor -21, pPAFAH inh 28*, PAFAH2 inh 62*, DAGLB inh -7, PAFAH1B3 inh 1 and PAFAH1B2 FP inh -1.
`CC(=O)c1ccc(NC(=O)c2cccc(N3C(=O)c4ccccc4C3=O)c2)cc1` gave ATG4B inhibitor 4, pPAFAH inh 5, PAFAH2 inh -9, DAGLB inh -1, PAFAH1B3 inh -8 and PAFAH1B2 FP inh -10.
For COc1ccc(N=Cc2cccc(C)c2O)cc1Cl the results were ATG4B inhibitor 4, pPAFAH inh 2, PAFAH2 inh -7, DAGLB inh 0, PAFAH1B3 inh 3 and PAFAH1B2 FP inh 1.
For O=C(NCCC1=CCCCC1)C1CCN(S(=O)(=O)c2cccc(C(F)(F)F)c2)CC1 the results were ATG4B inhibitor -12, pPAFAH inh 3, PAFAH2 inh 2, DAGLB inh -2, PAFAH1B3 inh 9 and PAFAH1B2 FP inh 6.
For O=C(O)c1ccc2c(=O)n3c(nc2c1)/C(=C/c1ccc(C(F)(F)F)cc1)CC3 the results were ATG4B inhibitor -7, pPAFAH inh 2, PAFAH2 inh -63, DAGLB inh 3, PAFAH1B3 inh 5 and PAFAH1B2 FP inh 2.
Screening COC(=O)c1ccccc1S(=O)(=O)NNC(=O)C12CC3CC(CC(C3)C1)C2 returned ATG4B inhibitor 0, pPAFAH inh 6, PAFAH2 inh 80*, DAGLB inh 1, PAFAH1B3 inh 11 and PAFAH1B2 FP inh 24*.
For NC(=O)C(CC(=O)O)NC(=O)[C@@H]1CCCNc2c(I)cc([N+](=O)[O-])cc2C(=O)N[C@@H](CO)C(=O)N[C@@H](Cc2ccc(O)cc2)C(=O)N1 (stereo partly drawn) the results were ATG4B inhibitor -8, pPAFAH inh 26*, PAFAH2 inh -1, DAGLB inh 4, PAFAH1B3 inh 7 and PAFAH1B2 FP inh 8.
COc1ccc(Cl)cc1NC(=O)CN(C)C(=O)CCSc1ccc(C)cc1 was read as ATG4B inhibitor -8, pPAFAH inh -2, PAFAH2 inh 7, DAGLB inh -2, PAFAH1B3 inh 6 and PAFAH1B2 FP inh 26*.
`COC(=O)[C@]1(C)N[C@H](CN(C)C(C)=O)[C@@H]2C(=O)N(Cc3ccccc3)C(=O)[C@@H]21` gave ATG4B inhibitor -8, pPAFAH inh -1, PAFAH2 inh 5, DAGLB inh -2, PAFAH1B3 inh 13 and PAFAH1B2 FP inh 8.
`CCN1C/C(=C/c2cccc([N+](=O)[O-])c2)C(=O)/C(=C/c2cccc([N+](=O)[O-])c2)C1` gave ATG4B inhibitor 8, pPAFAH inh 7, PAFAH2 inh -2, DAGLB inh 0, PAFAH1B3 inh 9 and PAFAH1B2 FP inh 5.
`S=c1[nH]cnc2sc(-c3ccccc3)cc12` gave ATG4B inhibitor -3, pPAFAH inh 2, PAFAH2 inh 1, DAGLB inh -2, PAFAH1B3 inh -6 and PAFAH1B2 FP inh 46*.
Screening COC(=O)c1cn(CCC#N)nc1-c1ccc2ccccc2c1 returned ATG4B inhibitor -3, pPAFAH inh 6, PAFAH2 inh 2, DAGLB inh 0, PAFAH1B3 inh 8 and PAFAH1B2 FP inh 3.
`CC1CCCC(NC(=O)COC(=O)Cc2ccc(Br)cc2)C1C` (stereo not drawn) gave ATG4B inhibitor 6 and pPAFAH inh 25*.
Screening O=C(CCN1C(=O)/C(=C/c2ccccc2F)SC1=S)N[C@@H](CO)Cc1ccccc1 returned ATG4B inhibitor 9, pPAFAH inh -2, PAFAH2 inh 3, DAGLB inh 3, PAFAH1B3 inh 1 and PAFAH1B2 FP inh 38*.
Cc1ccc(NS(=O)(=O)c2ccc3c(c2)oc(=O)n3C)cc1 was read as ATG4B inhibitor -9, PAFAH2 inh -2, DAGLB inh -2, PAFAH1B3 inh 3 and PAFAH1B2 FP inh 9.
For CC(C)C(=O)NC(c1ccc(Cl)cc1Cl)c1ccc2cccnc2c1O (stereo not drawn) the results were ATG4B inhibitor -1, pPAFAH inh 26*, PAFAH2 inh -12, DAGLB inh -8, PAFAH1B3 inh 9 and PAFAH1B2 FP inh -1.
O=C(N/N=C/c1cc(Br)c(O)c(Br)c1)c1cc2c(ccc3ccccc32)o1 was read as ATG4B inhibitor -2, PAFAH2 inh 29, DAGLB inh 13, PAFAH1B3 inh 43* and PAFAH1B2 FP inh 49*.
Screening CSc1ccc(S(=O)(=O)Nc2c(C)n(C)n(-c3ccccc3)c2=O)cc1 returned ATG4B inhibitor -5, pPAFAH inh 3, PAFAH2 inh 7, DAGLB inh -1, PAFAH1B3 inh -3 and PAFAH1B2 FP inh -2.
`COc1ccc(C=Nc2cccnc2N)cc1` gave ATG4B inhibitor 0, pPAFAH inh 27*, PAFAH2 inh 4, DAGLB inh -8, PAFAH1B3 inh 7 and PAFAH1B2 FP inh -2.
Cn1c2ccccc2c(=O)c2c(=O)n(Cc3ccco3)c(-c3ccc(C(C)(C)C)cc3)nc21 was read as pPAFAH inh 0.
Cc1ccc2c(c1)C(c1ccncc1)=NNC(c1ccccc1)=N2 was read as ATG4B inhibitor 3, pPAFAH inh 0, PAFAH2 inh 3, DAGLB inh -1, PAFAH1B3 inh 7 and PAFAH1B2 FP inh 6.
Screening CCOc1ccc(Br)cc1S(=O)(=O)Nc1ccc(C(=O)Nc2ccccc2OC)cc1 returned ATG4B inhibitor 19, pPAFAH inh 29*, PAFAH2 inh -4, DAGLB inh 2, PAFAH1B3 inh -6 and PAFAH1B2 FP inh -1.
Screening Cc1ccc(C(=O)NN2C(=O)c3ccc(S(=O)(=O)c4ccc(C(=O)O)cc4)cc3C2=O)cc1 returned ATG4B inhibitor 6, pPAFAH inh -1, PAFAH2 inh 5, DAGLB inh 0, PAFAH1B3 inh 3 and PAFAH1B2 FP inh 24*.
Screening O=C(N[C@H]1C/C=C\C[C@@H](CC(=O)N(CCO)Cc2ccccc2)C(=O)N[C@H](Cc2c[nH]c3ccccc23)COC1=O)OCC1c2ccccc2-c2ccccc21 returned ATG4B inhibitor 19, pPAFAH inh 13, PAFAH2 inh 8, DAGLB inh 7, PAFAH1B3 inh -2 and PAFAH1B2 FP inh 3.
Screening CC1CCN(CC(=O)Nc2ccc(S(=O)(=O)N3CCC(C)CC3)cc2)CC1 returned ATG4B inhibitor -1, pPAFAH inh -1, PAFAH2 inh -4, DAGLB inh -6, PAFAH1B3 inh 8 and PAFAH1B2 FP inh 29*.
O=C(COC(=O)/C=C/c1ccc(S(=O)(=O)N2CCOCC2)cc1)NCc1ccc(Cl)cc1 was read as ATG4B inhibitor -31, pPAFAH inh 11, PAFAH2 inh 15, DAGLB inh 2, PAFAH1B3 inh 1 and PAFAH1B2 FP inh 4.
COc1cc2ccccc2ccc1=NO was read as ATG4B inhibitor -2, PAFAH2 inh 0, DAGLB inh -1, PAFAH1B3 inh 8 and PAFAH1B2 FP inh 9.
O=C(O)c1[nH]c2ccccc2c1NS(=O)(=O)c1ccc(F)cc1 was read as ATG4B inhibitor -8, pPAFAH inh 3, PAFAH2 inh 3, DAGLB inh 0, PAFAH1B3 inh -1 and PAFAH1B2 FP inh 24*.

Compound activity: PubChem BioAssay, several laboratories
